Compound activity as filed in PubChem BioAssay.
Hits are enriched below; roughly 10% of the tested compounds scored in any of these assays.
G9a block = qHTS Assay for Inhibitors of Histone Lysine Methyltransferase G9a; Histone-lysine N-methyltransferase EHMT2 (Homo sapiens), Q96KQ7; G9a H3K9 monomethylation, AlphaScreen, 2 h; Potency, µM (series often up to 102 µM), without a hit: top-dose activity, negative = inhibition, most hits filed as inhibitors; hit rate 8.8% among 350,000; AID 504332, 2011; note: potency is the fitted concentration of half-maximal effect; % is set by controls: 0 for no effect and ±100 for the full control effect; nearly all actives have a fitted effect of over 75% in size
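AlphaScreen detection with an anti-monomethyl H3K9 antibody quantified product after a 2 h room-temperature reaction containing 500 nM biotinylated H3K9 peptide, 20 µM SAM and 20 nM enzyme, which had been preincubated 15 min with compound.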
BAZ2B block = qHTS Assay for Inhibitors of BAZ2B; Bromodomain adjacent to zinc finger domain protein 2B (Homo sapiens), Q9UIF8; AlphaScreen BAZ2B-H3K14Ac peptide displacement; hit rate 4.4% among 360,000; Potency, µM (highest dose often 114 µM), without a hit: top-dose activity change, negative = inhibition, actives largely listed as inhibitors; note: potency is the fitted concentration of half-maximal effect; % is set by controls: 0 for no effect and ±100 for the full control effect; nearly all actives have a fitted effect of over 60% in size
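BAZ2B 50 nM plus b-H3(5-23)K14Ac 50 nM, PBS pH 7.4/0.01% Tween-20, 30 min RT; compound added (max 110 uM), 30 min RT; streptavidin donor/Ni-chelate acceptor beads 10 ug/mL final, 20 min dark; AlphaScreen read.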
JMJD2A Tudor inh = qHTS Assay for Inhibitors of JMJD2A-Tudor Domain | Potency, µM (series often up to 114 µM), without a hit: at the top dose activity change, negative = inhibition, hits mostly inhibitors | hit rate 4.4% among 390,000 | AlphaScreen JMJD2A-Tudor / H3K4me3 peptide binding; note: potency is the fitted concentration of half-maximal effect; % is set by controls: 0 for no effect and ±100 for the full control effect; nearly all actives have a fitted effect of over 50% in size
HP1b chromo inh = HTS for Inhibitors of HP1-beta Chromodomain Interactions with Methylated Histone Tails. hit rate 0.56% among 390,000. Potency, µM (series often up to 114 µM), for the others: at the highest dose activity change, negative = inhibition, actives largely listed as inhibitors. AlphaScreen HP1-beta / biotin-H3K9me3 peptide binding. Chromobox protein homolog 1 (Homo sapiens), P83916. AID 540317, 2011; note: potency is the fitted concentration of half-maximal effect; nearly all actives have a fitted effect of over 70% in size
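HP1-beta protein (50 nM final) preincubated 30 min at room temperature with biotinylated H3(1-18)K9me3 peptide (50 nM) in PBS pH 7.4, 0.01% Tween-20, then compound added for 30 min. AlphaScreen streptavidin donor/nickel chelate acceptor beads (10 ug/mL final), 30 min dark, luminescence read.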
Six1-Eya2 inh = qHTS Assay for Inhibitors of the Six1/Eya2 Interaction. AlphaScreen GST-Six1/His-Eya2 binding, biochemical; hits give low values. AID 651725, 2012. hit rate 0.56% among 360,000. activity change, % (concentration not given with the values). Homeobox protein SIX1 (Homo sapiens) + Protein phosphatase EYA2 (Homo sapiens), …; in the data active = activity change below about -65%; inconclusive = mostly about -30% to -63%; note: % is set by controls: 0 for no effect and ±100 for the full control effect
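Six1/Eya2 binding was read as AlphaScreen signal after compounds were pinned into GST-Six1 plus His-tagged Eya2 (5X stock 250/500 nM) in pH 8.0 Tris/NaCl/TCEP buffer, beads added, then incubated 1 h, 37 C, dark.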
CtBP-E1A inh = qHTS Assay for Inhibitors of the CtBP/E1A Interaction | CtBP / adenovirus E1A interaction (AlphaScreen) | AlphaScreen GST-E1A/His-CtBP binding, 1536-well; hits give low values | activity change, % (concentration not given with the values) | hit rate 0.49% among 340,000 | AID 651724, 2012; in the data active = activity change below about -65%; inconclusive = mostly about -30% to -63%; note: % is set by controls: 0 for no effect and ±100 for the full control effect
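Homogeneous bead-based format: GST-tagged E1A captured on glutathione donor beads, His-tagged CtBP on nickel acceptor beads; compounds precede bead addition by 2 h at 37 °C.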
* = called active by the depositor; ? = inconclusive; / = no result shown; ! = a repeat was not active; [ ] = another dose, or the depositor's remark. Unless noted, calls come from the whole dose curve; as a rule, active = well fitted inhibition curve with a large enough effect; inconclusive = small, poorly fitted or top-dose-only effect; inactive = no such curve, though single readings can be large or run the other way.

SMILES	G9a block	BAZ2B block	JMJD2A Tudor inh	HP1b chromo inh	Six1-Eya2 inh	CtBP-E1A inh
CCOC(=O)c1c(Oc2ccc(C(C)=O)cc2)nnc(-c2ccccc2)c1-c1ccccc1	-29%[59 µM]	-28%	-25%	20%	/	/
O=C(C=Cc1ccccc1Cl)c1ccccc1	/	/	62%	38%[57 µM]	-5	5
CC(=O)C1=C(NC(=O)c2ccccc2F)C[C@@H]2[C@H]1C2(C)C	56µM*	-10%	-13%	35%	-3	1
Cc1ccc(-n2nc3c(N4CCC(C(=O)NC5CCCCC5)CC4)nnc(C)c3c2C)cc1	-3%[59 µM]	-22%	-16%	40%	/	/
CCN1CCCc2cc(CN(CCN3CCOCC3)C(=S)Nc3cccc(Cl)c3)ccc21	?	7.1µM*	11µM*	?	?	?
Cc1nc(S(=O)(=O)NC2CCCCC2)c(C#N)c(C)c1Cl	79µM*	-24%	-2%[11.4 µM]	-13%	0	3
N#Cc1ccc(NC(=O)c2ccc3c(c2)nnn3C2CCCC2)cc1	-6%[59 µM]	4%	-4%	42%	/	/
CC1CCN(S(=O)(=O)c2ccc3c(c2)N(CC(=O)NC(C)(C)C)C(=O)CS3)CC1	-17%[59 µM]	-16%	-7%	20%	/	/
O=C(O)c1cc(NS(=O)(=O)c2ccc(NC3CCCCC3)c([N+](=O)[O-])c2)cc(C(=O)O)c1	?	-13%	-28%	12%	-3	2
COc1ccc(CCn2c(=S)[nH]c(=O)c3[nH]cnc32)cc1OC	/	/	-7%	53%	/	/
O=C1CSC(=S)N1/N=C/c1cc(Br)ccc1O	10µM*	5µM*	/	/	/	/
CCN(CC)CCCOC(=O)c1ccc(OC)cc1O	/	-38%	-16%	17%	10	16
O=C(O)c1cccc(S(=O)(=O)Nc2ccc3c(c2)CCC3)c1	-7%	-2%	-4%	39%	4	-3
COc1ccc(C2(CNC(=O)/C=C\c3ccco3)CCCC2)cc1OC	13µM*	-34%	-26%	14%	-1	0
COC(=O)c1scc(C#N)c1N/N=C(\C#N)S(=O)(=O)c1ccc(Cl)cc1	45µM*	-37%	?	-9%	-11	-5
Cc1ccc(NS(=O)(=O)c2cc(C(=O)N3CCN(CCO)CC3)ccc2C)cc1	2µM*	50µM*	79µM*	-27%	2	2
Cc1ccc(Cl)cc1NC(=O)c1ccc2snnc2c1	5%[59 µM]	0%	2%	38%	/	/
COc1ccccc1NC(=O)C1CCN(S(=O)(=O)c2cn(C)cn2)CC1	-40%[59 µM]	-17%	-17%	-20%	/	/
COc1ccc2oc3cc(NCCN(C)C)ccc3c(=O)c2c1	/	/	/	/	-70*	-75*
CCN(CC(=O)Nc1ccc(C(C)=O)cc1)CC(=O)Nc1ccc2c(c1)OCCO2	/	/	0.32µM*	?	2	-4
OC(CNCCNc1ncccc1C(F)(F)F)COc1ccc(F)cc1 (centres undefined)	13%	0%	4%	11%	15	1
N#Cc1ccsc1NC(=O)c1ccccn1	?	10µM*	20µM*	9%	-67*	?
CCCN1CCN(CCCNC(=O)c2cc3c(=O)oc4ccc(C)cc4c3s2)CC1	-1%	-4%	-10%	22%	-3	2
CCOc1ccccc1NS(=O)(=O)c1ccc2oc(=O)ccc2c1	44%	11%	5%	47%	-1	/
O=C1C(=O)N(c2ccccn2)C(c2cccc(F)c2)/C1=C(/O)c1ccccc1 (centres undefined)	13%	-4%	5%	71%	23	/
SMILES	G9a block	BAZ2B block	JMJD2A Tudor inh	HP1b chromo inh	Six1-Eya2 inh	CtBP-E1A inh
N#CCSc1ccsc1C(=O)Nc1ccc(F)cc1	7.9µM*	4%	-8%	?	14	45
CC(NCC(O)COc1ccc2ccccc2c1)c1ccccc1 (centres undefined)	14µM*	50µM*	0.79µM*	45µM*	-1	-6
CCCCCOc1ccc(NC(=O)Cn2c(-c3cncs3)nc3ccccc32)cc1	3%[59 µM]	-31%	-25%	39%	/	/
CCOC(=O)CNC(=O)CSc1nc(N)cc(N)n1	-2%[59 µM]	-1%	-10%	20%	18	-3
COc1ccc(/C=C(/C(=O)c2cccs2)N2C=CC=CC2=C(C#N)C#N)cc1	8.9µM*	-34%	?	-12%	-14	/
COCCn1c(=S)[nH]c2cc(C(=O)N3CCC(C(N)=O)(N4CCCCC4)CC3)ccc2c1=O	35µM*	-36%	?	44%	1	2
Cc1ccc(-c2nsc(SCC(=O)NCc3ccc4c(c3)OCO4)n2)cc1	23%	7%	-1%	34%	-2	8
OCCOCCN1CCN(C2=Nc3ccccc3Sc3ccccc32)CC1	-8%[12.7 µM]	0%	-22%	15%	2	1
O=C(Nc1nccs1)NC(C(F)(F)F)C(F)(F)F	-14%	-4%	-12%	24%	2	-2
COc1ccc(N2CCN(C(c3cc(OC)ccc3OC)c3nnnn3Cc3ccco3)CC2)cc1 (centres undefined)	16µM*	45µM*	50µM*	16µM*	?	-24
C/C(=N/NS(=O)(=O)c1ccc(C)cc1)[C@H]1C[C@@H]1c1ccccc1	13µM*	1%	4%	43%	-5	6
Cc1cccc(N2CCN(S(=O)(=O)c3ccc4c(c3)C(C(C)C)C(=O)N4)CC2)c1C (centres undefined)	-43%[59 µM]	-8%[57.1 µM]	-33%	24%	/	/
Cc1cc(C)nc(Nc2ccc(N3CCOCC3)cc2)n1	50µM*	-38%	-19%	1%	-7	-1
CCC(C)NC(=O)CC1Oc2ccc(C)cc2NC1=O (centres undefined)	45µM*	5%	-15%	42%	0	2
Cn1c(/C(C#N)=N/O)nc2ccccc21	?	71µM*	?	7%	-3	-1
COc1cccc(-n2c(-c3ccc4[nH]c(C)c(C)c4c3)n[nH]c2=S)c1	/	?	?	-6%	-10	-17
CCOc1cccc(N2C(=O)CC(N(CCc3ccc(OC)c(OC)c3)C(=O)CC)C2=O)c1 (centres undefined)	-2%[59 µM]	-10%	1%	11%	-15	-7
NCCCCN	50µM*!	/	/	/	/	/
COc1ccc(C(CNC(=O)Cc2c(F)cccc2Cl)N2CCCCC2)cc1 (centres undefined)	10%	-6%	-10%	41%	-1	3
CC(=O)c1c[nH]c(C(=O)Nc2ccc(N3CCCCCC3)cc2)c1	-12%[2.33 µM]	35µM*	35µM*	?	-28	-24
CCOC(=O)c1cnc2ccc(OC)cc2c1Nc1ccc(N2CCN(C)CC2)cc1	35µM*	35µM*	32µM*	-32%[57 µM]	-15	?
